This is part of a sample that, as a whole, favours compounds with a hit. Of some 83,000 tested, about 20% had one in any assay.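 Testing used 96-well plates and a 48-hour single-concentration exposure. Example: -40 means 40% of the starting cells died.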 Calls of active or inactive are those of the source. How the source made its calls: active means growth percent below 10; inactive means the rest.
These compounds were tested on MDA-MB-468 breast (assay: NCI-60 one-dose screen, 48 h (100 = growth as untreated, 0 = no growth, -100 = all killed)). Settings: 10 µM unless noted.

Structure (SMILES)	growth
Cc1cc(C)n(CC(=O)Nc2ccc(-c3nc4ccccc4s3)cc2)n1	-3.57% (active)
Cc1cc(-c2ccc(N=Nc3c(S(=O)(=O)O)cc4cc(S(=O)(=O)O)cc(N)c4c3O)c(C)c2)ccc1N=Nc1cc(S(=O)(=O)O)c2ccccc2c1O	105% (inactive)
COC(=O)CC[C@@H]1O[C@@H](c2ccc(F)cc2)[C@@H](O)[C@H]1O	96.5% (inactive)
COC(=O)[C@]12CC[C@@H](C(/C=C/c3cccnc3)=N/O)[C@@H]1[C@H]1CC[C@@H]3[C@@]4(C)CC(=C/c5cccnc5)/C(=N/O)C(C)(C)[C@@H]4CC[C@@]3(C)[C@]1(C)CC2	13.1% (inactive)
COc1ccc(Br)c(/C=C2\SC(=Nc3ccc(O)cc3)NC2=O)c1	85% (inactive)
C[C@H]1[C@H](OC(=O)CCC(=O)O)O[C@@H]2O[C@]3(C)CC[C@H]4[C@H](C)CC[C@@H]1[C@@]24OO3	29.1% (inactive)
CCOC(=O)CCC(=O)P(=O)(O)O	114% (inactive)
CN1C(=O)CN2CCc3ccccc3C2c2cc(Cl)ccc21 (stereo not given)	115% (inactive)
O=c1cc(-c2ccccc2)[nH]c2ccccc12	59.5% (inactive)
CCOC(=O)CNC(=O)Nc1ccc(Oc2ccc(NC(=O)NCC(=O)OCC)cc2)cc1	99.5% (inactive)
CCCCCCCCCCCCCCCCNC(=O)OC(C)C	36.1% (inactive)
CCCCCCNC(=O)Oc1ccc(/C(=C(\C)c2ccccc2)c2ccc(OCCCN(C)C)cc2)cc1	95% (inactive)
COc1ccc2nc(-c3ccc(OC)c(OC)c3)cc(-c3nnc(SCC(=O)Nc4ccc(C(C)=O)cc4)o3)c2c1	103% (inactive)
CCN(CC)CCC(=O)c1cccc2ccccc12	84.5% (inactive)
CC[C@H](C)[C@H](NC(=O)[C@@H](N)CCC(N)=O)C(=O)N[C@@H](Cc1ccc(O)cc1)C(=O)N[C@@H](CCCCN)C(=O)N[C@@H](CCCCN)C(=O)N[C@@H](Cc1ccc(O)cc1)C(=O)N[C@@H](CCCNC(=N)N)C(=O)N[C@H](C(=O)N[C@@H](Cc1c[nH]c2ccccc12)C(=O)N[C@@H](Cc1ccc(O)cc1)C(=O)N[C@@H](CCCNC(=N)N)C(=O)N[C@@H](CCCCN)C(=O)N[C@@H](C)C(=O)N[C@@H](Cc1c[nH]c2ccccc12)C(=O)N[C@@H](CCCCN)C(=O)N[C@H](C(=O)N[C@@H](CC(C)C)C(=O)NCC(=O)N[C@@H](CCCCN)C(=O)N[C@H](C(N)=O)C(C)C)C(C)C)[C@@H](C)O	44.6% (inactive)
O=C1Nc2ccccc2C12C=C(c1ccccc1)Nc1c2c(-c2ccccc2)nn1-c1ccccc1 (stereo not given)	105% (inactive)
Nc1ccc2c(c1)C(=O)C(=O)c1c-2nc2ccccn12	-38.2% (active)
O=S(=O)(NCCCNc1nccc(-c2[nH]c(-c3ccccc3)nc2-c2ccc(Cl)c(O)c2)n1)c1cccc(F)c1	50.9% (inactive)
CCOC(=O)n1cc(-c2nonc2-c2cn(C)c3ccc(OC)cc23)c2cc(F)ccc21	87.3% (inactive)
COC(=O)c1c2c(c(C)[n+]([O-])c1C)C(=O)C(NCc1ccc(F)c(F)c1)=CC2=O	-26.1% (active)

Structure (SMILES)	growth
CN1CCN(Cc2ccc(NC(=O)c3[nH]ncc3Nc3ccnc4ccnn34)cc2)CC1	65.6% (inactive)
COc1ccc(C2C(C#N)=C(N)Oc3c2sc2c(C)cccc32)cc1 (stereo not given)	8.47% (active)
COc1ccc(N2CCN(Cc3cc(C(=O)/C=C/c4c[nH]c5ccccc45)ccc3O)CC2)cc1	99.5% (inactive)
COc1ccc(/C=N/c2cc(C(C)(C)C)nn2-c2ccccc2)cc1	124% (inactive)
COc1cc(/C=C/c2cc(/C=C/c3ccc(O)c(OC)c3)[nH]c(=O)n2)ccc1O	6.34% (active)
COc1cc(/C=C/C(=O)c2cc(OC)c(OC)c(OC)c2)ccc1OCc1ccc(F)cc1	17.8% (inactive)
CCc1c(C)c2ccc(OCC(=O)N=Nc3c(O)[nH]c4ccccc34)c(C)c2oc1=O	18.9% (inactive)
CCN(CC)CCC(=O)c1ccc(OC)c2ccccc12	49.7% (inactive)
Cc1cc(Cl)nc(N(CCCNc2ccnc3cc(Cl)ccc23)Cc2cccs2)n1	-30.1% (active)
O=C(O)COCC(=O)O	93.6% (inactive)
CCOC(=O)CC(S(=O)(=O)c1ccccc1)S(=O)(=O)c1ccccc1	23.2% (inactive)
O=c1c2ccccc2nc2n1Cc1nc3ccccc3c(=O)n1C2	90.6% (inactive)
c1ccc(Sc2ncccn2)nc1	97% (inactive)
O=C(CSc1nnc(-c2cccnc2SCc2ccccc2)o1)Nc1nc(Cl)cc(Cl)n1	98.8% (inactive)
Cc1cccc(C)c1N=c1oc2ccc(Cl)cc2nc1-c1ccccc1O	94.8% (inactive)
c1ccc(-c2cc(-c3cc(-c4ccccc4)on3)no2)cc1	84.9% (inactive)
CCOC(=O)C(=O)/C(=C\c1ccc(Cl)cc1)C(=O)N1C(=S)NC(=O)C1CC(C)C (stereo not given)	90% (inactive)
CCc1ccc(CCC(=O)Nc2ncc(Cc3ccc(Cl)cc3)s2)o1	0.812% (active)
CN(C)CCSC1=Nc2ccc(Cl)cc2C(c2ccccc2Cl)N(C)C1 (stereo not given)	58.4% (inactive)
O=C(O)/C=C\C(=O)Nc1ccc2c(c1)Cc1cc(F)ccc1-2	109% (inactive)

Source: PubChem BioAssay (NCI)
